An excerpt weighted towards active compounds, which were near 3.1% of everything screened.
GBA activity: modulators of human glucocerebrosidase | P04062 | purified enzyme, resorufin glucoside fluorescence (screen aimed at inhibitors), 20 min | Potency, µM | 48,000 tested, 1.1% active; in the data active means potency below about 15 µM; inconclusive means mostly about 16 µM to 33 µM;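 further: the screen sought inhibitors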
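Normal human glucocerebrosidase (0.2 nM final) was assayed with resorufin β-D-glucopyranoside (30 uM final) in 50mM citric acid/KH2PO4, 10mM sodium taurocholate, 0.01% tween-20, pH 5.9. Compounds were titrated; fluorescence (Ex 548, Em 600) read after 20 min at RT.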
FLuc inh: firefly luciferase inhibition | Potency, µM (titrated, usually from 57.1 µM), without a hit: top-dose activity change, negative = inhibition, actives largely listed as inhibitors | 72,000 tested, 2.2% active | AID 411 | P08659 | purified firefly luciferase, luminescence, 8 min; further: on the % scale 0 is the no-effect control and ±100 the full control effect; nearly all actives have a fitted effect of over 40% in size
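Inhibition of light generation by firefly luciferase from ATP and luciferin was profiled with concentration-response curves per sample, ATP held at 10 uM within the enzyme's linear range. Plates were read by luminescence after an 8-minute ambient incubation.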
Casp1 inh: allosteric or competitive inhibitors of human caspase-1; 75,000 tested, 0.03% active; AID 900; Potency, µM (titrated, usually from 57.5 µM), for the others: top-dose activity change, negative = inhibition, usual class: inhibitors; Caspase-1 enzyme, Ac-WEHD-AFC fluorogenic rate;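 further: plate controls were vehicle for no effect and no substrate for full effect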
Caspase-7 inhib: blocks human caspase-7 allosterically or competitively | P55210 | recombinant caspase-7, Ac-DEVD-AFC fluorescence rate | AID 889 | 75,000 tested, 0.02% active | Potency, µM (titrated, usually from 57.5 µM), for the others: top-dose activity change, negative = inhibition, most hits filed as inhibitors; active means well fitted inhibition curve with a large enough effect in the main read-out, with a control signal flat, not every such curve was filed as active; inconclusive means small, poorly fitted or top-dose-only effect, or a change in a side signal; further: % of control where 0% means no effect
PK Bst: pyruvate kinase (B. stearothermophilus) modulation | purified pyruvate kinase, luminescence ATP production; ribose 5-phosphate activator present at AC10 | Potency, µM | 51,000 tested, 1.2% active | AID 361; in the data active means potency below about 11 µM; inconclusive means mostly about 12 µM to 25 µM;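 the screen sought inhibitors and activators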;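 further: scaled between full activation by ribose 5 phosphate and full inhibition by luteolin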
Starred values were filed as active, the others as inactive; i = inactive; ? = inconclusive; . = no result given; [ ] = dose if it differs, or a comment. Unless noted, the call rests on the fitted dose curve; in most records, active means well fitted inhibition curve with a large enough effect; inconclusive means small, poorly fitted or top-dose-only effect; inactive means flat fitted curve, though single readings scatter. Potency means the concentration at half of the fitted maximal effect.

SMILES | GBA activity | FLuc inh | Casp1 inh | Caspase-7 inhib | PK Bst
CSc1ncnc2nc[nH]c12 | . | 2% | ? | -17% | .
C=CCc1cccc(C2C(C)CCC3C(=O)N4C(Cc5c([nH]c6ccccc56)C4c4cc(OC)c(OC)c(OC)c4)C(=O)N32)c1 (centres undefined) | . | . | -3%[11.5 µM] | -1%[11.5 µM] | .
CC1CCc2c(sc3nc(SCC(=O)NCc4ccco4)nc(N)c23)C1 (centres undefined) | >77 | 13µM* | -2% | -2% | i
O=Nc1ccc(NO)cc1 | . | . | -2% | -1% | .
Nc1nc(CN2CCN(c3ccccc3)CC2)nc(N2CCCc3ccccc32)n1 | ? | -1% | -1% | -3% | >57
COC(=O)c1c(NC(=O)c2ccc(C)o2)sc2c1CCCCC2 | . | -27% | ? | -17% | .
COc1ccc(NC(=O)c2ccc3c(c2)C(=O)N(Cc2cccnc2)C3=O)c(OC)c1 | 5* | 2% | 0% | 0% | >57
Cc1cccc(NC(=O)c2cc3ccccc3o2)c1 | >77 | 13µM* | -1% | -1% | ?
CCOC(=O)c1ccc(OCC(=O)c2ccc(O)cc2O)cc1 | ? | -24% | -1% | 1% | >57
O=C(CSc1nc2ccccc2o1)Nc1nc2c(s1)CCCC2 | >77 | 10µM* | -5% | -3% | i
CC(C)(C)Nc1ncnc2c1cnn2-c1ccccc1 | . | 5µM* | -2% | 0% | .
c1c2c(cc3sc(N4CCOCC4)nc13)OCO2 | >77 | 16µM* | -2% | -2% | i
COc1cccc(OC)c1OCCNC[C@@H]1CSc2ccccc2O1 | . | -1% | 0% | -2% | .
Cc1ccc2c(c1)[C@H]1OCC[C@H]1[C@@H](c1ccncc1)N2 | . | 3% | 0% | 0% | .
Cc1ccc2nc(Nc3ccc4[nH]c(=O)[nH]c4c3)c(-n3nc(C)cc3C)nc2c1 | >77 | 4µM* | ? | ? | 7.5*
Cc1ccc(OCc2nc(-c3ccccc3)no2)c(C)c1 | . | 16µM* | -4% | -1% | .
CNc1oc(-c2ccc(Cl)cc2)nc1C#N | . | -2%[25.5 µM] | . | . | 3.1*
CCCC(=O)Nc1ccc(-c2nc3cc(C)ccc3o2)cc1 | >77 | 4µM* | -2% | -2% | 5.3*
CS(=O)(=O)N1CCCC(C(=O)NCc2ccccc2Cl)C1 (centres undefined) | >77 | 0% | -1% | -3% | >57
CC(=O)NCCNc1ncncc1-c1ccc(N(C)C)cc1 | . | 1%[2.29 µM] | -1% | -3% | .
CN(CC(=O)O)Cc1c[nH]c2ccccc12 | . | 0%[11.4 µM] | -3%[11.5 µM] | 1%[11.5 µM] | .
O=c1oc2ccccc2c(O)c1/C=N/c1nc(-c2ccc(O)c(O)c2)cs1 | . | -1%[11.4 µM] | 2%[11.5 µM] | -2%[11.5 µM] | .
CNC(=O)[C@@H]1O[C@@H](n2cnc3c(NCc4ccc(N)cc4)ncnc32)[C@@H](O)[C@H]1O | . | 0% | 2% | 1% | .
O=C(Cc1cc(=O)[nH]c(=O)[nH]1)NCCN1CCOCC1 | . | 7.9µM* | -5% | -3% | .
O=C(NC1CCCC1)C(c1cccs1)N(Cc1ccco1)C(=O)Cn1nnc(-c2cccs2)n1 (centres undefined) | 11* | -4% | -3% | -1% | >57
SMILES | GBA activity | FLuc inh | Casp1 inh | Caspase-7 inhib | PK Bst
O=C(NCCN1CCOCC1)NC1(C(F)(F)F)Oc2ccccc2O1 | i | 2% | 1% | 1% | >57
COc1ccc(Cn2c(C3CC3)nc3ccc(NC(=O)C4CC4)cc3c2=O)cc1 | >77 | 16µM* | 0% | 0% | .
CC(C)C(=O)Nc1ccc(NC(=O)c2cccs2)cn1 | >77 | -7% | -1% | 0% | .
O=C(Nc1ccc(-c2nc3ccccc3[nH]2)cc1)c1ccco1 | ? | 4µM* | -2% | -1% | 3.9*
CCCCC#Cc1nc(N)c2ncn([C@@H]3O[C@@H](C(=O)NCC)[C@H](O)[C@@H]3O)c2n1 | . | 3% | 3% | 0% | .
C#CCCCO/N=C1/C[C@@H](O)[C@@H](O)[C@@H]2[C@@H]3C(=O)N(c4cccc(Oc5ccccc5)c4)C(=O)[C@H]3CC[C@@H]12 | . | -2%[11.4 µM] | -4%[11.5 µM] | -2%[11.5 µM] | .
CCn1nc(NC(=O)c2cccnc2)c2cc3cccc(C)c3nc21 | >77 | 2% | 0% | 1% | >57
Cc1ccc2nc(-c3cccc(NC(=O)c4ccco4)c3)[nH]c2c1 | >77 | 10µM* | 4% | 0% | 6.4*
CC1=C(C(=O)O)N2C(=O)[C@@H](NC(=O)[C@@H](N)c3ccccc3)[C@@H]2SC1 | . | 4%[25.5 µM] | -1%[25.7 µM] | -1%[25.7 µM] | .
c1ccc2c(c1)CCN(c1nc3cc4c(cc3s1)OCO4)C2 | >77 | 4µM* | -7% | -25% | 2.8*
CCOCC(=O)Nc1ccc2c(c1)OCCO2 | >77 | -12% | -1% | 0% | >57
COC(=O)CSc1nc2c(c(-c3ccc(C)o3)c1C#N)CCCC2 | 15* | -1% | -5% | -1% | >57
O=C(O)CSc1nc(-c2ccccc2)nc2c1oc1ccccc12 | >77 | -2% | -2% | 0% | ?
O=C(Nc1cccnc1)c1cc(-c2ccc3c(c2)OCO3)on1 | >77 | 0.79µM* | -2% | 0% | .
C=CCn1c(-c2ccc(OC)cc2)nc2ccccc21 | . | 25µM* | 0% | -2% | .
CN(C)c1nc2sc3c(c2c(=O)n1C)CC(C)(C)OC3 | . | 0%[25.5 µM] | . | . | >26
O=C(Nc1cccc2nsnc12)c1ccc(F)cc1 | >77 | -3% | -16% | -18% | .
CCC(=O)Nc1cccc(-c2nc3ccccc3o2)c1 | >77 | -23% | 2% | -1% | .
CCOC(=O)N1CCc2c(sc3c2C(=O)NC(c2ccccc2)N3)C1 (centres undefined) | 4* | -13% | -15% | -12% | i
C[Si](C)(c1ccc(C(=O)O)cc1)c1ccc(C(=O)O)cc1 | . | 1%[11.4 µM] | -3%[11.5 µM] | 2%[11.5 µM] | .
O=C(NC1CCN(Cc2ccccc2)CC1)c1ccc(-n2c(=O)c(=O)[nH]c3ccccc32)cc1 | . | . | ? | 0% | .
CC1CCc2nc(NC(=O)c3ccco3)sc2C1 (centres undefined) | >77 | 2µM* | 2% | 0% | 1.2*
COc1cc(O)c2c(O)c3c(c4c2c1[C@@]1(C4)C(C)=CCCC1(C)C)[C@H](O)[C@@]1(O)CC(=O)C(C(N)=O)=C(O)[C@]1(O)C3=O | . | -2%[11.4 µM] | -10%[11.5 µM] | -25%[11.5 µM] | .
Cc1ccc(NC(=O)c2noc3c2CCCCC3)cc1 | >77 | 13µM* | 3% | -1% | .
O=C(O)CCc1ccc(-c2ccc(Br)cc2)o1 | >77 | -13% | -6% | 0% | .
SMILES | GBA activity | FLuc inh | Casp1 inh | Caspase-7 inhib | PK Bst
O=C(Nc1ccccc1)Nc1ccccn1 | >77 | -25% | 0% | 0% | .
COc1cc(-c2nnc(SCC(=O)c3ccc(C)cc3)o2)cc(OC)c1OC | i | 1% | -2% | 3% | >57
CCN(CC)c1ccc2cc(-c3nc4ccccc4[nH]3)c(=O)oc2c1 | . | 0.04µM* | . | ? | .
O=C(O)CCCCCNc1nc(=S)[nH]c2ccccc12 | 7.7* | 0% | -4% | -1% | >57
O=C(C1CCC(C(=O)N2CCc3ccccc32)CC1)N1CCc2ccccc21 (centres undefined) | >77 | -2% | 2% | -2% | >57
CCn1c(=O)c(=O)[nH]c2cc(C(=O)Nc3ccc(S(=O)(=O)N4CCCC4)cc3)ccc21 | 5.1* | 0% | 0% | -3% | >57
Cc1ccc(S(=O)(=O)N2CCC(C(=O)NC3CCCCCC3)CC2)cc1 | . | 1% | -1% | -1% | .
